Results: PubChem BioAssay
Values joined by “and” are separate entries in the source; they are usually repeats but may differ in a detail not shown here. Equal entries are not always repeated. Active and inactive are the calls of the source.

Experiments:
[1] = small molecules captured by biotinylated probe aFSTL3 – biochemical, small-molecule microarray, fluorescence 635/667, stem cell growth factor project, primary screen (AID 1064); details: higher = more signal;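 further: measures binding of the biotinylated anti-FSTL3 antibody to printed compounds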
[2] = binders from COS7 lysate, DM2A8 probe, primary screen, torsin A project, cell lysate, small-molecule microarray, fluorescence 635/667 (AID 1065); details: higher = more signal, COS7 lysate expressing mutant human TOR1A
[3] = small molecules captured by biotinylated probe aFGF2 – biochemical, small-molecule microarray, fluorescence 635/667, stem cell growth factor project, primary screen (AID 1067); details: higher = more signal;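 further: measures binding of biotinylated aFGF2 protein to printed compounds on slides; z-score merges feature fluorescence and signal-to-noise across triplicate slides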
[4] = small molecules captured by biotinylated probe aFGF10 – biochemical, small-molecule microarray, fluorescence 635/667, stem cell growth factor project, primary screen (AID 1071); details: higher = more signal;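 further: score merges 667 nm spot intensity and signal to noise from triplicate slides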
[5] = molecular target: Neurogenic locus notch homolog protein 2 (Homo sapiens) (UniProt Q04721); test: small molecules binding Notch2 protein – biochemical, small-molecule microarray, 635 nm fluorescence, stem cell growth factors, primary screen (AID 1073); details: higher = more signal
[6] = molecular target: Pro-neuregulin-1, membrane-bound isoform (Homo sapiens) (UniProt Q02297); test: small molecules binding neuregulin-1 protein – biochemical, small-molecule microarray, fluorescence 635/667, psychiatric disease protein project, primary screen (AID 1075); details: NRG1 binding, 635 nm fluorescence, higher = more signal;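 further: score combines 667 nm spot fluorescence with signal to noise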
[7] = test system: Neuregulin-1 EGF-like domain; test: small molecules binding NRG1 EGF domain – biochemical, small-molecule microarray, 635 nm fluorescence, primary screen (AID 1081); details: higher = more signal;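 further: binding of the protein to compounds printed on small-molecule microarray slides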
[8] = FRG1 expression reporter modulators in myotubes – cell-based, C2C12 myotubes, firefly/Renilla luciferase, luminescence, FRG1 inhibition for FSHD, primary screen (AID 1084); details: FRG1 promoter luciferase, higher = more signal, called active from +8 up or from −8 down
[9] = small molecules captured by biotinylated probe aFST – biochemical, small-molecule microarray, fluorescence 635/667, stem cell growth factor project, primary screen (AID 1086); details: higher = more signal;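 further: score merges 667 nm fluorescence with signal-to-noise of each printed compound spot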
[10] = binders of probe aHhip on microarray, primary screen, stem cell growth factor project, biochemical, small-molecule microarray, fluorescence 635/667 (AID 1087); details: higher = more signal;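 further: score merges spot fluorescence at 667nm with spot signal to noise ratio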

Chain of Pro-neuregulin-1, membrane-bound isoform (Homo sapiens) (Q02297 whole entry, looked up, the tested form may be a part, canonical isoform): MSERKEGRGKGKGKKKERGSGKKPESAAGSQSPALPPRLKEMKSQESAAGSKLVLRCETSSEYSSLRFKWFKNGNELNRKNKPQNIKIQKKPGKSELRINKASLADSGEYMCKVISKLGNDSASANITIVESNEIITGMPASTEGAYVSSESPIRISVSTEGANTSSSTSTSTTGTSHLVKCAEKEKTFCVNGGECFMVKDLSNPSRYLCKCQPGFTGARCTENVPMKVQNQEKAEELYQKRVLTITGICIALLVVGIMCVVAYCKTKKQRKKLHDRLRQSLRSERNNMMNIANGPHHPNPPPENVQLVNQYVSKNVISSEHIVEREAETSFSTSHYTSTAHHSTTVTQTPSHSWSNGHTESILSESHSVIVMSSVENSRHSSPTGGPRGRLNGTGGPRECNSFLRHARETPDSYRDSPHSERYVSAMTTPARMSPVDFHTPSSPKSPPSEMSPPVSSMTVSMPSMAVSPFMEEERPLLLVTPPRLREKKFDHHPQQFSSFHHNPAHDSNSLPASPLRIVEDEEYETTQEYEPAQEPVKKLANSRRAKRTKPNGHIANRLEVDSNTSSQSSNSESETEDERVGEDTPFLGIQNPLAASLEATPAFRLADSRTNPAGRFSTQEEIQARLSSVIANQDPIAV
Chain of Neurogenic locus notch homolog protein 2 (Homo sapiens) (Q04721 whole entry, looked up, canonical isoform): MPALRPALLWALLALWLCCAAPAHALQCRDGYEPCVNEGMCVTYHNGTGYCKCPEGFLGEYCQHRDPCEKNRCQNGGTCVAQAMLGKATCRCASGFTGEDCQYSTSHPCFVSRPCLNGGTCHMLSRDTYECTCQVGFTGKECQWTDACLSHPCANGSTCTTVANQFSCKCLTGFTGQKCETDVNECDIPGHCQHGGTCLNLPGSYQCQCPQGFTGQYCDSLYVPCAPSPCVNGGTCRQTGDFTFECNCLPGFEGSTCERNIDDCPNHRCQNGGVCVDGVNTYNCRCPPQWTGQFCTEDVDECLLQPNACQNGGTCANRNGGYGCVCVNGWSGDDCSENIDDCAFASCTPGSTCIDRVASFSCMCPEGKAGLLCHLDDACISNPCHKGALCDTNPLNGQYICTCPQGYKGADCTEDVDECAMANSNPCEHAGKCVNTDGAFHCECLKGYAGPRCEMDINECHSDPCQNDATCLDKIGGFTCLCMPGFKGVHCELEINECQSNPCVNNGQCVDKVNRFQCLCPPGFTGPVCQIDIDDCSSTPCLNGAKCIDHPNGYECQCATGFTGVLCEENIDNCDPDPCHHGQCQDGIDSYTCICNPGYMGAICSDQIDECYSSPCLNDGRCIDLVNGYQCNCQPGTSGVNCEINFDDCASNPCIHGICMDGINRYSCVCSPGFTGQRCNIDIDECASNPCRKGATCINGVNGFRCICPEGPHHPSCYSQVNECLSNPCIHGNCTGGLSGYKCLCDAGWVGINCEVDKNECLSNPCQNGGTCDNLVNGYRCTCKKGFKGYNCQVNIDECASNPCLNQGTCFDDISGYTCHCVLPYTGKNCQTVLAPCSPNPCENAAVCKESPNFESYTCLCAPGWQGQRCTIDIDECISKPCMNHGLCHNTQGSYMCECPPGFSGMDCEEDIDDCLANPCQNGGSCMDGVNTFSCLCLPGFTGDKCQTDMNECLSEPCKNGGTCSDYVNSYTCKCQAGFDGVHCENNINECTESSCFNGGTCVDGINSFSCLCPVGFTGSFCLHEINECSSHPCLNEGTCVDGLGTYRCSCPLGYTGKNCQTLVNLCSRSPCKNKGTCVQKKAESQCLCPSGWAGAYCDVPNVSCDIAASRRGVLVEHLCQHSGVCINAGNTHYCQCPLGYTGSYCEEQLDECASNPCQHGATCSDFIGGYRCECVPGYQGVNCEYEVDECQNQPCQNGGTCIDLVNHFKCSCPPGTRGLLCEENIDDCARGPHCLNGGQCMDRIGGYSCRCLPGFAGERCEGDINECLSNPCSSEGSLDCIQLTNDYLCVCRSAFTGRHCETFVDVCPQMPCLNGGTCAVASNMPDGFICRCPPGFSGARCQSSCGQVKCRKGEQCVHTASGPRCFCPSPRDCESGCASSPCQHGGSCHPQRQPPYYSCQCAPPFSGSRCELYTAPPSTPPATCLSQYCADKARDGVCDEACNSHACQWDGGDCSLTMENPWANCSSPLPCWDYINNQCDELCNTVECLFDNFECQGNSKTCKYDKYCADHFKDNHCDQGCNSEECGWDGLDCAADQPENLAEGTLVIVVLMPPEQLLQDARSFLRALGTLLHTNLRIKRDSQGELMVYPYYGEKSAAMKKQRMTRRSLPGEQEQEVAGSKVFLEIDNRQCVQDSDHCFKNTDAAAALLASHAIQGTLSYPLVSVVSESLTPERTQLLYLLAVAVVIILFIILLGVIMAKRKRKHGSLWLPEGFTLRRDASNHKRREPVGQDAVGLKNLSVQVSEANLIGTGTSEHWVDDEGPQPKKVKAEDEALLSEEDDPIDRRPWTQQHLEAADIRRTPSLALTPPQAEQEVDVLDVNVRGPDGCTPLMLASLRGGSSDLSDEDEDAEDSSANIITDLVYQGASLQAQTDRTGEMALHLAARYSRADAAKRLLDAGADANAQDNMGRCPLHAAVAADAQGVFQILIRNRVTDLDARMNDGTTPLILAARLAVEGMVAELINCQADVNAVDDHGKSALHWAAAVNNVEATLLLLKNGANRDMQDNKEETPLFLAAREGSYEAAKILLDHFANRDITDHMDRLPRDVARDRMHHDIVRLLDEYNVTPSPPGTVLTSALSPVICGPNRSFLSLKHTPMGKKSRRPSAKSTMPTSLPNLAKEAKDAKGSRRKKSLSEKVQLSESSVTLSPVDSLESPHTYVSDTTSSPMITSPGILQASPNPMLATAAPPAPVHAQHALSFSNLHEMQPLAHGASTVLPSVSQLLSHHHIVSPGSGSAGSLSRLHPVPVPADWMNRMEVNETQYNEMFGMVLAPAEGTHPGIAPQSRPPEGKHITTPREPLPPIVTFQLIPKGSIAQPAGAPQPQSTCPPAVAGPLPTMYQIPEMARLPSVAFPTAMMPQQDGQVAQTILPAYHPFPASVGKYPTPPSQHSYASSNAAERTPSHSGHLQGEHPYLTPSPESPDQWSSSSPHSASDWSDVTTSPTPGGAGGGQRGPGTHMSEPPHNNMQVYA

With CC(C)CCN1CCc2nc(-c3ccccc3)c3c(c2C1)CO[C@@H](C)C3 the composite z-score [1] was 1.3, the composite z-score [2] was 0.0532 and the composite z-score [3] was -0.0996. The composite z-score [4] was 0.491, the composite z-score [5] was 0.698 and the composite z-score [6] was 0.334. The composite z-score [7] was 1.17, the z-score [8] was -0.174 (inactive) and the composite z-score [9] was 0.57. It also gave a composite z-score [10] of 0.208.
CCOC(=O)NN=C1C[C@@H](O)[C@@H](O)[C@@H]2[C@@H]3C(=O)N(Cc4ccccc4)C(=O)[C@@H]3CC[C@@H]12 showed a composite z-score [1] of -0.629, a composite z-score [2] of 0.0854 and a composite z-score [3] of -0.202. For the same compound, the composite z-score [4] was 0.295, the composite z-score [5] was 0.388 and the composite z-score [6] was 0.318. For the same compound, the composite z-score [7] was -0.026, the z-score [8] was -0.0833 (inactive) and the composite z-score [9] was -0.0089. The composite z-score [10] was -0.0391.
For C[C@@H]1CC[C@H]2C(=O)NC[C@@H](O)CN2[C@H]1c1ccc(Br)cc1, the composite z-score [1] was -0.194 and -0.181, the composite z-score [2] was 0.332 and 0.0997 and the composite z-score [3] was -0.116 and -0.134. The composite z-score [4] was 0.23 and 0.0389, the composite z-score [5] was -0.556 and -0.244 and the composite z-score [6] was 0.229 and -0.138. The composite z-score [7] was 0.693 and 0.72, the z-score [8] was 0.674 (inactive) and -0.078 (inactive) and the composite z-score [9] was -0.304 and 0.127. For the same compound, the composite z-score [10] was -0.3 and -0.134.
Work on CCOC(=O)NN=C1C[C@@H](O)[C@@H](O)[C@@H]2[C@@H]3C(=O)N(Cc4ccc5c(c4)OCO5)C(=O)[C@@H]3CC[C@@H]12 yielded a composite z-score [1] of -0.441, a composite z-score [2] of 0.16 and a composite z-score [3] of -0.121. It also gave a composite z-score [4] of 0.505, a composite z-score [5] of 0.34 and a composite z-score [6] of 0.416. For the same compound, the composite z-score [7] was 0.858, the z-score [8] was -0.544 (inactive) and the composite z-score [9] was 0.16. It also gave a composite z-score [10] of 0.007.
In the case of CO[C@@H]1COC(=O)[C@H](Cc2ccccc2)NC(=O)CC=C[C@@H](C)[C@H](OC)COC(=O)[C@@H](C)NC(=O)CC=C[C@H]1C, the composite z-score [1] is reported as -0.501 and -1.33, the composite z-score [2] is reported as 1.23 and 0.603 and the composite z-score [3] is reported as -0.132 and -0.168. For the same compound, the composite z-score [4] was 0.0044 and 0.401, the composite z-score [5] was -0.223 and -0.012 and the composite z-score [6] was -0.258 and -0.159. The composite z-score [7] was 0.383 and 0.284, the z-score [8] was 0.361 (inactive) and -0.178 (inactive) and the composite z-score [9] was 0.409 and -0.084. For the same compound, the composite z-score [10] was 0.154 and -0.271.
CC(C)CON=C1C[C@@H](O)[C@@H](O)[C@@H]2[C@@H]3C(=O)N(c4cccc(Oc5ccccc5)c4)C(=O)[C@@H]3CC[C@H]12 showed a composite z-score [1] of -0.273, a composite z-score [2] of 0.459 and a composite z-score [3] of -0.179. The composite z-score [4] was 0.253, the composite z-score [5] was 0.547 and the composite z-score [6] was 0.685. For the same compound, the composite z-score [7] was 0.781, the z-score [8] was -0.423 (inactive) and the composite z-score [9] was 0.769. It also gave a composite z-score [10] of -0.0645.
For C=CCN(CCCC)C(=O)C1N(c2c(Cl)cccc2CO)C(=O)C2C(C(=O)O)C3C=CC21O3 (stereo not given), the composite z-score [1] was 1.38 and 0.489, the composite z-score [2] was -0.331 and -0.392 and the composite z-score [3] was -0.247 and -0.307. For the same compound, the composite z-score [4] was -0.842 and -1.3, the composite z-score [5] was -1.17 and -1.13 and the composite z-score [6] was -0.909 and 0.0849. The composite z-score [7] was -0.981 and 0.374, the z-score [8] was 0.183 (inactive) and -0.987 (inactive) and the composite z-score [9] was -0.931 and -0.719. For the same compound, the composite z-score [10] was -0.412 and -0.323.
For CCN1C(=O)[C@H]2[C@H]3[C@H](O)[C@H](O)CC(=NOC[C@@H](O)COCc4ccco4)[C@@H]3CC[C@H]2C1=O, the composite z-score [1] was -0.841 and -0.446, the composite z-score [2] was 2.37 and 0.0438 and the composite z-score [3] was -0.235 and -0.132. The composite z-score [4] was -0.507 and 0.352, the composite z-score [5] was -0.413 and -0.498 and the composite z-score [6] was -0.538 and -0.26. For the same compound, the composite z-score [7] was 0.837 and 1.12, the z-score [8] was 0.235 (inactive) and 0.417 (inactive) and the composite z-score [9] was -0.104 and -0.45. The composite z-score [10] was -0.0645 and 0.154.
With C=C[C@@H](OC)[C@H](O)c1ccc(OCCO)cc1 the composite z-score [1] was -0.145 and 0.184, the composite z-score [2] was -0.492 and -1.23 and the composite z-score [3] was -0.206 and -0.178. The composite z-score [4] was -0.976 and -0.915, the composite z-score [5] was -1.07 and -1.57 and the composite z-score [6] was -0.748 and -0.394. For the same compound, the composite z-score [7] was -0.0048 and 0.0968, the z-score [8] was 1.74 (inactive) and 0.386 (inactive) and the composite z-score [9] was -0.984 and -1.26. For the same compound, the composite z-score [10] was -0.236 and -0.196.
CC(C)=NOC[C@@H](O)COCc1ccco1 gave a composite z-score [1] of -0.0008, a composite z-score [2] of 2.26 and a composite z-score [3] of -0.0924. The composite z-score [4] was 0.0026, the composite z-score [5] was -1.37 and the composite z-score [6] was 0.126. For the same compound, the composite z-score [7] was -0.603, the z-score [8] was 0.929 (inactive) and the composite z-score [9] was -0.549. It also gave a composite z-score [10] of -0.0645.
For CO[C@H]1COC(=O)CC=C[C@H](C)[C@H](OC)COC(=O)[C@@H](C)COC(=O)CC=C[C@@H]1C, the composite z-score [1] was -0.62 and -0.66, the composite z-score [2] was 0.767 and 1.26 and the composite z-score [3] was -0.14 and -0.143. For the same compound, the composite z-score [4] was -0.0016 and 0.149, the composite z-score [5] was -0.178 and 0.182 and the composite z-score [6] was -0.73 and -0.518. The composite z-score [7] was -0.104 and 0.0825, the z-score [8] was -0.407 (inactive) and -1.3 (inactive) and the composite z-score [9] was -0.0446 and -0.0435. The composite z-score [10] was -0.261 and -0.0645.
In the case of CCCNC(=O)OC[C@H]1O[C@H](CCON=C(C)CCC(=O)OC[C@H]2O[C@H](C#Cc3ccccc3)C=C[C@@H]2Oc2ccc(C)cc2)C=C[C@@H]1Oc1ccc(OC)cc1, the composite z-score [1] is reported as 0.0836, the composite z-score [2] is reported as -0.115 and the composite z-score [3] is reported as -0.124. For the same compound, the composite z-score [4] was -0.187, the composite z-score [5] was -0.0132 and the composite z-score [6] was -0.21. For the same compound, the composite z-score [7] was -0.861, the z-score [8] was 0.751 (inactive) and the composite z-score [9] was -0.244. It also gave a composite z-score [10] of 1.27.
For COC(=O)C1=C(C)N(Cc2ccccc2)[C@]23O[C@](C(=O)OC)(C(=O)N2[C@@H]1c1ccccc1)[C@@H](c1ccccc1)[C@@H]3C(=O)c1ccccc1, the composite z-score [1] was -0.139 and -0.413, the composite z-score [2] was 0.458 and -0.235 and the composite z-score [3] was -0.0716 and -0.0931. The composite z-score [4] was 0.236 and 0.391, the composite z-score [5] was 0.789 and 0.499 and the composite z-score [6] was 0.489 and -0.621. The composite z-score [7] was 0.428 and 0.602, the z-score [8] was -0.0163 (inactive) and 0.21 (inactive) and the composite z-score [9] was 0.398 and 0.155. For the same compound, the composite z-score [10] was -0.132 and -0.226.
With C=CCN(C(=O)C(c1cccs1)N(C(=O)/C=C\C(=O)O)c1ccc(CCO)cc1)c1ccc(OC)cc1 (stereo not given) the composite z-score [1] was 0.862 and 1.92, the composite z-score [2] was -0.812 and -1.02 and the composite z-score [3] was -0.236 and -0.312. The composite z-score [4] was -1.73 and -1.74, the composite z-score [5] was -1.21 and -2.49 and the composite z-score [6] was 0.017 and -1.66. For the same compound, the composite z-score [7] was 0.877 and -1.46, the z-score [8] was 0.253 (inactive) and 0.243 (inactive) and the composite z-score [9] was -0.889 and -1.13. For the same compound, the composite z-score [10] was -0.134 and -0.204.
